Source: PubChem BioAssay AID1851 (National Center for Advancing Translational Sciences (NCATS), 2009)
Hit rate of the full screen: of about 16,000 compounds, about 5,700 (36%) were called active. Inconclusive results (about 24%) are left out. Calls follow the shape of the dose curve; as a rule, active = well fitted curve in the direction sought with a large enough effect; inconclusive = small, poorly fitted or top-dose-only effect, or effect the other way; inactive = no such curve, though single readings can be large or run the other way. The list shows a part of the results.

biological target: Cytochrome P450 1A2 (Homo sapiens) (UniProt P05177); test: Cytochrome panel assay with activity outcomes; settings: recombinant CYP, pro-luciferin dealkylation, luminescence, p450-cyp1a2; series mostly up to 57.1 µM; activity, negative = inhibition: at the top concentration
% is scaled to controls: 0 for no effect and ±100 for the full control effect.

Chain of Cytochrome P450 1A2 (Homo sapiens) (P05177 whole entry, looked up): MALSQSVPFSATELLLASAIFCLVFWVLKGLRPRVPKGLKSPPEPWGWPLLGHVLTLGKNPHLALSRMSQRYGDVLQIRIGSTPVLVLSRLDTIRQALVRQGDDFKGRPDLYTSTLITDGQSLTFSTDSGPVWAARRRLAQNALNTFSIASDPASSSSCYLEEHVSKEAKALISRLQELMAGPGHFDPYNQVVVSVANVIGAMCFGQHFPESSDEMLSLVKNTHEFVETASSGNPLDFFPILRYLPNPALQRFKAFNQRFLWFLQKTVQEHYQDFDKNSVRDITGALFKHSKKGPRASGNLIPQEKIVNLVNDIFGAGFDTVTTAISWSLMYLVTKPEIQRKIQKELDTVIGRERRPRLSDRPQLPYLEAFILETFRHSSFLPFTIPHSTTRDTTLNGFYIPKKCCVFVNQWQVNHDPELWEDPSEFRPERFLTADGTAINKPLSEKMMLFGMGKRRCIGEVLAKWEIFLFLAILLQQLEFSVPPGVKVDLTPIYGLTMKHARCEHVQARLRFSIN

Compound | activity, negative = inhibition | AC50
CN(C)CCNc1nc2c(c(=O)n(C)c(=O)n2C)n1C | -7.73% [at 11.4 µM] (inactive) | 
O=C(COc1ccc([N+](=O)[O-])cc1)Nc1ccc(C(=O)NCc2cccnc2)cc1 | -14.6% (inactive) | 
COCCNc1nc(-c2cccc(NS(C)(=O)=O)c2)nc2ccccc12 |  | 3.16 µM (active)
COCCNC(=O)COc1ccc(OCCNC[C@@H](O)COc2ccccc2)cc1 | -35.6% (inactive) | 
NC(=O)c1nn(-c2ccccc2)c(=O)cc1O | 1.04% (inactive) | 
c1nc(NCCN2CCOCC2)c2cc(-c3ccc4c(c3)OCO4)ccc2n1 |  | 2.51 µM (active)
COc1cccc(CNc2ccc(F)c(Cl)c2)c1O | -22.8% (inactive) | 
COC(=O)Cn1nc(-c2ccccc2)n(-c2ccccc2)c1=S |  | 15.8 µM (active)
Cc1ccc(N2C(=O)CC(c3ccsc3)C3=C2CC(C)(C)CC3=O)cc1 (centres undefined) |  | inactive
Cc1nc2cnc(N3CCNCC3)nc2n(Cc2ccc(F)cc2)c1=O |  | 12.6 µM (active)
CC(C)(C)CC(C)(C)c1ccc(OCOCCOCCO)c(Cc2cc(C(C)(C)CC(C)(C)C)cc(Cc3cc(C(C)(C)CC(C)(C)C)ccc3OCOCCOCCO)c2OCOCCOCCO)c1 | -3.71% [at 25.6 µM] (inactive) | 
C[N+]1(CC(=O)OCCCc2ccccc2)CCOCC1 | 9.57% (inactive) | 
COc1cc(NC(=O)COC(=O)c2nc3nc(C)cc(C)n3n2)cc(OC)c1 |  | 14.1 µM (active)
CCOc1ccc(NC(=O)N2CCC(C(N)=O)(N3CCCCC3)CC2)cc1 |  | inactive
O=C(Nc1ccc(N=Nc2ccccc2)cc1)c1ccc(Cl)cc1Cl | 11.4% (inactive) | 
Cc1ccccc1-c1cncnc1NCc1cccnc1 |  | 15.8 µM (active)
COc1ccccc1Nc1nc(-c2sc(NC(=O)c3ccccc3)nc2C)cs1 | -22.6% (inactive) | 
CNc1cc(CS(=O)c2ccccc2)nc(-c2ccccc2)n1 (centres undefined) |  | 14.1 µM (active)
Cc1sc2c(c1C)c(=O)n(-c1ccccc1)c1nnc(C)n21 | -26.4% (inactive) | 
Cc1nn(C)cc1C(C(=O)NC1CCCCC1)N(C(=O)Cc1cccs1)c1ccc(C(C)C)cc1 (centres undefined) | -7.11% (inactive) | 
CS[C@]12C(=O)C[C@]3(C)[C@@H](CC[C@@]3(O)C(=O)CO)[C@@H]1CCC1=CC(=O)CC[C@]12C | -24.3% [at 2.29 µM] (inactive) | 
CCOC(=O)C1=C(N)n2c(s/c(=C/c3ccccc3)c2=O)=C(C(=O)OCC)C1c1ccccc1 (centres undefined) | -10.3% (inactive) | 
O=C(N/N=C/c1cc([N+](=O)[O-])ccc1N1CCNCC1)c1ccc([N+](=O)[O-])cc1 | -24.1% (inactive) | 
Cc1cc2cccc(C)c2nc1SCC(=O)N(C)c1nc(-c2ccccc2)cs1 | -13.1% (inactive) | 
CC(C)C(NC(=O)OCc1ccccc1)C(=O)O (centres undefined) | -3.1% (inactive) | 

Compound | activity, negative = inhibition | AC50
O=C(NCCc1ccc(Cl)cc1)c1ncn[nH]1 |  | 20 µM (active)
N#Cc1cccc(-c2nc(NCc3cccs3)c3ccccc3n2)c1 |  | 0.316 µM (active)
COC(=O)C(C)Sc1ccc2nnc(-c3ccc(F)cc3)n2n1 (centres undefined) |  | 0.794 µM (active)
Cn1cc(-c2nc3cnc(N4CCNCC4)nc3n(C3CC3)c2=O)c2ccccc21 |  | 12.6 µM (active)
NC[C@@H]1O[C@H](O[C@@H]2[C@H](O[C@@H]3O[C@H](CO)[C@@H](COC[C@H]4O[C@@H](CN)[C@@H](O)[C@@H](O)[C@@H]4N)[C@@H]3O)[C@@H](O)[C@@H](N)C[C@H]2N)[C@@H](N)[C@H](O)[C@@H]1O | -3.52% [at 25.6 µM] (inactive) | 
COc1ccc(-c2nc(-c3ccccc3)c(-c3cc([N+](=O)[O-])ccc3C)[nH]2)cc1O |  | 14.1 µM (active)
Cn1ncc(Cl)c1C(=O)Nc1cccnc1 |  | 3.55 µM (active)
Clc1ccc2c(c1)C(c1cccs1)=NNC(c1cccnc1)=N2 |  | 3.16 µM (active)
CC(C)(C)NC(=S)Nc1ccc(Nc2ccccc2)cc1 |  | 14.1 µM (active)
NNC(=O)CCc1ccc2ccc3ccccc3c2c1 |  | 0.0316 µM (active)
CCOC(=O)c1nc2sc(C)c(C)c2c(=O)[nH]1 |  | 14.1 µM (active)
COc1cccc(C(C(=O)Nc2ccc(F)cc2)N(C(=O)Cn2nnc3ccccc32)C2CC2)c1 (centres undefined) | -8.22% (inactive) | 
O=C1[C@@H]2[C@H]3[C@H](O)[C@H](O)C/C(=N/OCc4ccccc4)[C@H]3CC[C@H]2C(=O)N1c1ccc(F)cc1F | -0.404% [at 11.4 µM] (inactive) | 
Cc1cnc(CNc2cc(-c3cccc(C#N)c3)ncn2)cn1 |  | 15.8 µM (active)
O=c1ccc(NS(=O)(=O)c2ccccc2)cn1Cc1ccc(Cl)c(Cl)c1 | -26.6% (inactive) | 
COc1cc([N+](=O)[O-])ccc1NC(=O)CCCOc1cccc(C)c1 |  | 7.94 µM (active)
CC(=O)N1c2c(cc(Br)cc2S(=O)(=O)NCC2COc3ccccc3O2)CC1C (centres undefined) |  | 3.16 µM (active)
CS(=O)(=O)Nc1cccc(-c2cncnc2Nc2ccc(F)cc2)c1 |  | 5.01 µM (active)
COc1ncc2nc(-c3ccc(Cl)cc3)c(=O)n(C[C@H]3CCCO3)c2n1 |  | 0.501 µM (active)
Cc1onc(-c2c(Cl)cccc2Cl)c1C(=O)N1CCc2ccccc2C1 | -17.5% (inactive) | 
Cc1ccc(C(=O)N/C(=C\c2ccc([N+](=O)[O-])cc2)C(=O)NCCc2ccccc2)cc1 | -18.3% (inactive) | 
O=C(c1cccc(F)c1)N1CCC2(CCCN(Cc3nccs3)C2)CC1 | 7.3% (inactive) | 
O=C(O)CSc1cc(-c2ccccc2)nc2ccccc12 | -4.67% [at 2.29 µM] (inactive) | 
Cn1c(=O)n2n(c1=O)[C@H]1[C@H](O)[C@H]3O[C@@H]3/C(=N/OC[C@@H](O)COCc3ccco3)[C@@H]1CC2 | 2.55% [at 11.4 µM] (inactive) | 
COC(=O)[C@H](CCSC)NC(=O)C/C=C\[C@@H](C)CO | 2.44% [at 11.4 µM] (inactive) | 

Compound | activity, negative = inhibition | AC50
Cc1nn(C)c(Cl)c1NC(=O)OCc1ccc(Cl)cc1Cl |  | 5.01 µM (active)
O=C1C2ON(c3ccccc3)C(c3ccncc3)C2C(=O)N1c1ccccc1 (centres undefined) | -24.3% (inactive) | 
CC1Cc2ccccc2N1C(=O)c1cc2c(=O)n3ccccc3nc2n1C (centres undefined) |  | 3.16 µM (active)
O=C(COc1ccc(-c2ccccc2)cc1)N/N=C/c1ccccc1Br |  | 5.01 µM (active)
Cc1noc(C)c1COc1cccc(C(=O)OCC(=O)N2CC(=O)Nc3ccccc32)c1 |  | 25.1 µM (active)
Nc1nnc(SCCOc2cccc(Br)c2)s1 |  | 5.01 µM (active)
CCNc1ncc2nc(-c3cn(C)c4ccccc34)c(=O)n(CCC#N)c2n1 |  | 5.01 µM (active)
C=CC[C@@H]1C=C[C@@H](O/N=C\C[C@@H]2C=C[C@H](OC(C)=O)[C@H](COC(C)=O)O2)[C@@H](CO)O1 | -8.91% [at 11.4 µM] (inactive) | 
O=C(NC(=S)N(Cc1ccccc1)Cc1ccccc1)c1ccccc1F |  | 11.2 µM (active)
Cn1cc(/C=N/n2cnc3scc(-c4ccccc4)c3c2=O)c2ccccc21 |  | 8.91 µM (active)
CS(=O)(=O)Nc1cccc(-c2ccc3ncnc(NCc4cccnc4)c3c2)c1 |  | 0.316 µM (active)
N#Cc1cccc(NC(=O)N2CCC3(CC2)CCN(C(=O)c2csnn2)CC3)c1 | -15.9% (inactive) | 
O=C(O)/C(=C\c1ccccc1)Cc1ccccc1 | -18.4% [at 11.4 µM] (inactive) | 
COc1cccc(Nc2ncc3nc(C)c(=O)n(C)c3n2)c1 |  | 1 µM (active)
Cc1cc(C(C)(C)C)c(OCCCN2CCOCC2)c(C(C)(C)C)c1 | -17.7% [at 2.29 µM] (inactive) | 
N#Cc1cccc(-c2cc(NCc3cccs3)ncn2)c1 |  | 0.794 µM (active)
COC(=O)c1ccc2ccn(CC(=O)NC3CCCCC3)c2c1 | -26.7% (inactive) | 
CN(C)c1ncc2nc(-c3ccc(F)cc3)c(=O)n(C)c2n1 |  | 1.58 µM (active)
CCOc1ccc2c(c1)nc(SCC(=O)c1ccc(Br)s1)n2C |  | 2.24 µM (active)
CCCN(CCC)CCNC(=O)C1CCCN(S(=O)(=O)c2ccc3c(c2)oc(=O)n3C)C1 (centres undefined) |  | inactive
Cc1cc(C(=O)N/N=C/c2cccc([N+](=O)[O-])c2)c(C)o1 |  | 1.41 µM (active)
CN(C)c1ncc2nc(-c3cc(F)cc(F)c3)c(=O)n(CCC#N)c2n1 | -15.7% (inactive) | 
Cc1nc2ccccn2c1/C(O)=C1\C(=O)C(=O)N(CCN2CCOCC2)C1c1cccnc1 (centres undefined) | -17.5% (inactive) | 
Cc1nc(SCC(=O)NCCc2ccc(Cl)cc2)nc(C)c1C |  | 20 µM (active)
CCc1ncc(CO)n1Cc1cccc2ccccc12 | -6.53% [at 11.4 µM] (inactive) | 

Compound | activity, negative = inhibition | AC50
Cc1cc(NC(=O)CCC(=O)N(CC2CCCO2)C(C(=O)NC2CCCC2)c2cccnc2)no1 (centres undefined) | 3.67% (inactive) | 
CCn1c(-c2ccccc2Cl)nn(CC(=O)Nc2ccccc2OC)c1=S | -20.3% (inactive) | 
CCOC(=O)c1c(C)nc2c(c1-c1ccccc1)C(=O)CCC2 |  | 0.282 µM (active)
Cc1cccc(CNc2cc(-c3cccc(C#N)c3)ncn2)c1 |  | 0.158 µM (active)
O=C(c1cc(C(F)(F)F)cc(C(F)(F)F)c1)N1CCC2(CC1)CN(c1ccccn1)C2 | -5.11% (inactive) | 
CCOC(=O)c1nnn(-c2nonc2N)c1-c1ccccc1 |  | 0.891 µM (active)
CC(/C=N/n1c(-c2cccnc2)n[nH]c1=S)=C\c1ccccc1 |  | 0.141 µM (active)
CC(C)(C)Cn1nc(-c2ccc(Cl)cc2)c2c(N)ncnc21 |  | 0.158 µM (active)
Nc1cc(C(=O)O)[nH]c(=O)n1 | -6.95% [at 11.4 µM] (inactive) | 
CNNCc1ccc(C(=O)NC(C)C)cc1 |  | 1.58 µM (active)
O=C(CSc1nc2ccccc2o1)Nc1nc2ccccc2s1 |  | 3.16 µM (active)
COCCNC(=O)CCn1nc(-c2ccc(Cl)cc2)ccc1=O | -23.7% (inactive) | 
C=CCOc1ccc(CNC(C)(C)CO)cc1OC | 11.9% (inactive) | 
CN(CCc1ccc(Cl)c(Cl)c1)CCN1CCCCCC1 |  | 31.6 µM (active)
Cc1cc2c(c(=O)o1)[C@H](O)[C@H]1O[C@@H]1C2=O | 2.69% [at 11.4 µM] (inactive) | 
CCOC(=O)/C(=C/Nc1ccccc1)[N+](=O)[O-] |  | 2.82 µM (active)
COC(=O)N1CCC2(CC1)CN(c1ccccn1)C2 | -9.75% (inactive) | 
COc1cccc(-c2noc(-c3cccnc3)n2)c1 |  | 2.82 µM (active)
O=C(c1ccco1)N1CCC2(CC1)CN(Cc1cc(C(F)(F)F)cc(C(F)(F)F)c1)C2 | -6.44% (inactive) | 
O=c1[nH]c(=O)n(Cc2ccco2)c2c1C(C(F)(F)F)(C(F)(F)F)N=C(CCC1CCCCC1)N2 | -18.8% (inactive) | 
COC(=O)c1c(NC(C)=O)sc(Cc2ccccc2)c1C |  | 1.58 µM (active)
O=c1c(-c2cc(F)cc(F)c2)nc2cncnc2n1C1CC1 |  | 1.26 µM (active)
O=C(c1cc(C(F)(F)F)cc(C(F)(F)F)c1)N1CCC[C@@]2(CCN(c3ccccc3)C2)C1 | -17.8% (inactive) | 
N#Cc1ccccc1-c1cncnc1NCc1cccnc1 |  | 0.0631 µM (active)
